The values that follow come from ChEMBL document CHEMBL1961873, “Compounds: GSK PKIS; Assays: Nanosyn kinase panel” (2012).

Where “and” joins values, the source holds several entries; their conditions need not be identical. Equal entries are not always repeated.
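Further: enzyme inhibition of the BRAF V599E mutant kinase, given as mean percent inhibition, screened within the GSK PKIS kinase inhibitor set.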

Serine/threonine-protein kinase B-raf (Homo sapiens), P15056 [V600E], sequence (P15056 whole entry V600E): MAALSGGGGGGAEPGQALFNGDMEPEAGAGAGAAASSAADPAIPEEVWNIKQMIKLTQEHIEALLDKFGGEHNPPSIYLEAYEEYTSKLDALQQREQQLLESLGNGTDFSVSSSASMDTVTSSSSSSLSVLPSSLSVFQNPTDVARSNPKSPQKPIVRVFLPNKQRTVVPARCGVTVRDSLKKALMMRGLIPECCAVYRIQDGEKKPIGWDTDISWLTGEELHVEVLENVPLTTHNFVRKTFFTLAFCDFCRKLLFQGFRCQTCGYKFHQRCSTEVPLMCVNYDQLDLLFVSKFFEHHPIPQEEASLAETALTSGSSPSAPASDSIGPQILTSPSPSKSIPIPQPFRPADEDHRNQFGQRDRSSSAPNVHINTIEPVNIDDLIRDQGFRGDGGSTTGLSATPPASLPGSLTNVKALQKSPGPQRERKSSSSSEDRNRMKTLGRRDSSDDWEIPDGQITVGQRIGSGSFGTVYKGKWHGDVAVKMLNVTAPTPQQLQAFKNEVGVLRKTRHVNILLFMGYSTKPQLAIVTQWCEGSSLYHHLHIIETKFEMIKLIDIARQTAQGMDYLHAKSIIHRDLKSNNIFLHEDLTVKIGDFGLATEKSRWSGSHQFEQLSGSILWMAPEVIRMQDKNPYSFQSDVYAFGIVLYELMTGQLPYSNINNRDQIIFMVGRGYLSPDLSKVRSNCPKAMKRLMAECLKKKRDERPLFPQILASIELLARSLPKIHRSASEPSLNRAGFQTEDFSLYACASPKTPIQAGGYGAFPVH

This experiment has as its system Serine/threonine-protein kinase B-raf (Homo sapiens), P15056 [V600E]. As to conditions: at 1 µM.
As a reminder, the inhibition is the drop in the measured response relative to a control, in per cent. Consider `O=C1Nc2ccccc2/C1=C1\CCc2cc(O)ccc21`, for which the inhibition came out at 8.96%.
Under `CCS(=O)(=O)c1ccc(OC)c(Nc2ncc(-c3cccc(C(C)=O)c3)o2)c1` stands 5.84%; under `Cc1ccc(-c2cc3c(NC(=O)C4CC4)ncnc3o2)cc1`, 4.89%.
The same measure for `COc1ccc(-c2nn3ncccc3c2-c2ccnc(Nc3ccc(F)c(F)c3)n2)cc1`: 3.83%.
Regarding `O=C(Nc1n[nH]c2nnc(-c3cccnc3)cc12)C1CC1`, the inhibition is 3.66%.
Under `O=C(O[C@H]1CN[C@H](C#Cc2cc3ncnc(Nc4ccc5c(ccn5Cc5cc(F)ccc5F)c4)c3s2)C1)N1CCOCC1` stands 6.31%; under `COc1cccc(Nc2nccc(-c3cnn4ncccc34)n2)c1`, 30.7%; under `Nc1nccc(-c2c(-c3ccc(F)cc3)ncn2C2CCNCC2)n1`, 0.9% and 7.41%.
The same measure for `NC(=O)c1ccc2c(-c3ccnc(NCCCO)n3)c(-c3ccc(F)cc3)nn2c1`: 19.7%; for `CS(=O)(=O)Nc1ccc(-c2cc(-c3ccccc3)cc(C(N)=O)c2N)cc1`: 3.58%; for `CS(=O)(=O)Nc1ccc(-c2ccc3c(NC(=O)C4CC4)n[nH]c3c2)cc1`: 6.11%.
Under `Cn1c(-c2nonc2N)nc2cnccc21` stands 3.98%.
For `CC1=C(C(=O)Nc2ccc3[nH]ncc3c2)C(c2ccc(F)cc2)N=C(c2ccc(C(F)(F)F)nc2)N1` (stereo unspecified), the inhibition was 6.02%.
The same measure for `c1ccc(-c2n[nH]cc2-c2ccnc(-c3ccc(OCCn4ccnc4)cc3)c2)nc1`: 1.34%; for `CS(=O)(=O)CCNCc1ccc(-c2ccc3ncnc(Nc4ccc(OCc5cccc(C(F)(F)F)c5)cc4)c3c2)o1`: 5.8%.
Under `FC(F)(F)CNc1nccc(-c2cnn3ncccc23)n1` stands 2.52%.
As to `COc1ccc2ncn(-c3cc(O[C@H](C)c4ccccc4C(F)(F)F)c(C(N)=O)s3)c2c1`, the inhibition is -0.82%.
As to `N#Cc1cccc(Nc2ncc(-c3ccccc3)o2)c1`, the inhibition came out at 4.57%.
The same measure for `CCN1CCC(C(=O)Nc2n[nH]c3nnc(-c4cccc(F)c4F)cc23)CC1`: 1.24%; for `CNC(=O)c1ncccc1Nc1nc(Nc2cc3c(cc2OC)CCCN3C(=O)CN(C)C)nc2[nH]ccc12`: 9.32%; for `CNC(=O)c1cncc(/C=C/c2ccccc2C)c1`: 6.88%.
The same measure for `CS(=O)(=O)CCNCc1ccc(-c2ccc3ncnc(Nc4ccc(OCc5ccccc5)cc4)c3c2)o1`: 3.33%.
Under `CS(=O)(=O)CCNCc1ccoc1-c1ccc2ncnc(Nc3ccc(OCc4ccccc4)cc3)c2c1` stands 1.31%; under `COc1cc2c(cc1Nc1nc(Nc3cccc(F)c3C(N)=O)c3cc[nH]c3n1)N(C(=O)CN1CCN(C(C)C)CC1)CC2`, 4.6%; under `CN1CCC(n2cnc(-c3ccc(F)cc3)c2-c2ccnc(NCCO)n2)CC1`, 8.41%.
Consider `CCn1c(-c2nonc2N)nc2cncc(C(=O)NCCNC)c21`, for which the inhibition was determined as 4.42%.
Under `OCCCNc1nccc(-c2c(-c3ccc(F)cc3)nn3cc(C(F)(F)F)ccc23)n1` stands 9.93%; under `NS(=O)(=O)c1ccc(N/N=C2\C(=O)Nc3ccc(C(=O)NCc4ccncc4)cc32)cc1`, 56.3%.
The same measure for `CC1(C)CC(n2cnc(-c3ccc(F)cc3)c2-c2ccnc(N)n2)CC(C)(C)N1`: 0.8%.
As to `COC(=O)Nc1nc2ccc(Oc3ccc(NC(=O)Nc4cc(C(F)(F)F)ccc4F)cc3)cc2s1`, the inhibition came to 37.3%.
With `COc1c(C(N)=O)cc(-c2ccc(Cl)cc2)cc1-c1ccc(S(N)(=O)=O)cc1`, the inhibition was determined as 3.68%.
